From PubChem
APP transl inh – inhibitors of APP translation via 5'UTR reporter, primary screen, APP 5'UTR luciferase, SH-SY5Y cells; AID 1285, 2008; inhibition, % at 2 µM; SH-SY5Y APP 5'UTR-luciferase reporter, luminescence; hit rate 0.82% among 190,000;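 active means inhibition above a set limit, derived from the sample mean plus 3 SD, cut at about 45% in these data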
Ba/F3 V617F tox – reduced viability of JAK2V617F-dependent Ba/F3 cells, primary screen, JAK2V617F inhibitor project, cell-based, Ba/F3 EpoR-JAK2V617F, luminescence. ATP luminescence. inhibition, % at 5.6 µM. hit rate 1.1% among 220,000. AID 1446, 2008;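 active means inhibition above the campaign mean plus 3 SD over all tested compounds, cut at about 24% in these data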;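 further: cytokine-independent growth of Ba/F3 cells driven by EpoR plus mutant JAK2; 0% = DMSO-treated cells and 100% = JAK inhibitor I control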
KLF5 inh – KLF5 expression inhibitors, primary screen, DLD-1 cells, luminescence | DLD-1 KLF5 promoter-luciferase reporter | inhibition, % at 5 µM | hit rate 0.23% among 290,000;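 active means inhibition above a per-plate limit of that plate's mean compound inhibition plus 3 SD, cut at about 60% in these data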;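 further: 0% = DMSO wells and 100% = LY294002 at 200 µM; higher means less KLF5 promoter-driven luciferase light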
IEC-6 tox – cytotoxicity in IEC-6 intestinal epithelial cells, primary screen, cytotoxicity control for KLF5 inhibitor project, cell-based, luminescence; IEC-6 cytotoxicity, luminescence viability; inhibition, % at 5 µM; hit rate 0.78% among 290,000; AID 1825, 2009;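 further: 0% = plate median of test compound wells and 100% = cytotoxic reference compound wells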
aSyn UTR inh – MLPCN primary screen, SNCA 5' untranslated region. alpha-synuclein 5'UTR reporter, inhibitor activity. inhibition, % (tested at 7.5 µM). hit rate 0.82% among 300,000. AID 1813, 2009; in the data active means inhibition above about 60%;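 further: H4 neuroglioblastoma cells stably carrying SNCA 5'UTR luciferase fusion; 0% = DMSO wells and 100% = positive control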
BaF3 parental – parental Ba/F3 cell viability inhibition, counter-screen for JAK2V617F inhibitor project, murine pro-B, CellTiter-Glo luminescence | CellTiter-Glo ATP luminescence | inhibition, % at 5.6 µM | hit rate 1.1% among 220,000 | AID 1486, 2009;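 active means inhibition above a per-campaign cutoff, the mean inhibition of all tested compounds plus 3 SD, cut at about 27% in these data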;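 further: 0% = DMSO wells and 100% = JAK Inhibitor I control wells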
IEC-6 cytotox cf – cytotoxic compounds in IEC-6 epithelial cells, confirmation, cytotoxicity control, cell-based, luminescence | shares compounds with IEC-6 tox | IEC-6 rat intestinal epithelial viability | inhibition, % at 5 µM | hit rate 63% among 1,900 | AID 1907, 2009;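 further: 0% = vehicle and 100% = reference cytotoxic drug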
* = called active by the depositor; u = inconclusive; x = no result shown. Rows were chosen to be rich in hits. Some 2.2% of all compounds tested hit in one or more screens of this group. Unless noted, no stated cut-off is given here; in the data, active means inhibition above about 22%; inactive means the rest.

SMILES | APP transl inh | Ba/F3 V617F tox | KLF5 inh | IEC-6 tox | aSyn UTR inh | BaF3 parental | IEC-6 cytotox cf
C=C1C(=O)[C@@]23[C@H](O)C[C@@H]4C(C)(C)CC[C@H](O)[C@@]4(C)[C@@H]2CC[C@@H]1[C@H]3O | 84* | 98* | 12 | 65* | 18 | 92* | 44*
O=c1cc(-c2ccccc2)[nH]c2cc(Cl)ccc12 | 95* | 80* | 61 | 57* | 104* | 46* | 58*
COc1ccc(NC(=O)c2cc(-c3ccccc3Cl)on2)cc1 | x | x | -93 | -11 | -125 | x | x
CCC(C)NC(=O)Nc1ccc(C)cc1C (configuration not stated) | 0 | -3 | -7 | 0 | 3 | 5 | x
CCOc1ccc(C(=O)C(CCC(CN(C)C)C(=O)c2ccc(OCC)cc2)CN(C)C)cc1 (configuration not stated) | 92* | 101* | 19 | 29* | -10 | 40* | 27*
CC(=O)Nc1ccc(NC(=O)CSc2nnc(NC(=O)C3CC(=O)N(c4ccc(F)cc4)C3)s2)cc1 (configuration not stated) | x | x | -15 | 6 | 6 | x | x
Cc1ccc(OCc2cc(C(=O)Nc3ccccc3)oc2C)cc1 | -2 | 2 | -40 | 2 | -54 | 3 | x
Cc1cccc(C(=O)NNC(=O)C23CC4CC(CC(C4)C2)C3)c1O | x | x | -21 | 37* | -15 | x | 5
O=C(c1ccco1)N1CCN(Cc2ccccc2C(F)(F)F)CC1 | -9 | 0 | 7 | 14 | x | 4 | x
COc1ccc(CNC(=O)c2nc(S(=O)(=O)Cc3ccccc3)ncc2Cl)cc1 | x | x | 20 | 50* | u | x | 22*
Cc1nn(Cc2noc(C(=O)NC3CCC(C)CC3)n2)c(C)c1Br (configuration not stated) | x | x | -16 | 35* | 16 | x | 24*
O=C(Nc1ccccc1N1CCOCC1)c1cccc(F)c1 | -3 | 0 | -15 | -4 | 10 | 5 | x
COc1cc(C(=O)NNC(=O)C2CC=CCC2C(=O)O)cc(OC)c1OC (configuration not stated) | 65* | 60* | 39 | 70* | 5 | 44* | -3
CCc1nc(SCC(=O)O)c(C#N)cc1C | 12 | 0 | -3 | -2 | -16 | 6 | x
COc1ccc(NC2=C(NC(C)=O)C(=O)c3ccccc3C2=O)cc1 | x | x | -13 | 44* | 18 | x | 14
O=C(CSc1nnnn1C1CC2CCC1C2)Nc1ccnc2ccccc12 (configuration not stated) | 17 | 68* | 21 | 36* | x | 63* | 16
Cc1ccc(C(=O)c2cc([N+](=O)[O-])ccc2N2CCN(C)CC2)cc1 | 63* | 6 | 15 | 44* | u | 26 | 38*
Cn1nnnc1Sc1ncnc2scc(-c3ccccc3)c12 | 8 | -2 | -11 | 14 | -59 | -6 | x
CCn1nnnc1SCC(=O)Nc1ccc(F)cc1 | x | x | -10 | 0 | -1 | x | x
CCOc1ccc(C(C)=O)cc1N1C(=O)C2C3C=CC(O3)C2C1=O (configuration not stated) | 18 | 11 | -21 | 22* | 0 | 28* | 1
Cc1nnc(N/N=C/c2cc(C)n(-c3ccc(F)cc3)c2C)n1N | 2 | 2 | -12 | 99* | -1 | 5 | -4
O=S(=O)(NCCN1CCOCC1)c1ccc(F)c(Cl)c1 | x | x | -19 | 0 | 25 | x | x
CC(C)(Cc1ccc(O)cc1)NC(=O)c1ccccc1 | x | x | -30 | -7 | 4 | x | x
COCCn1c(SC(C)C(=O)Nc2ncc(Cl)cc2Cl)nc2ccccc21 (configuration not stated) | 2 | 0 | 29 | 24* | 15 | 3 | 27*
COc1cc(OC)c(OC)cc1/C=N/Nc1nc2ccccc2[nH]1 | x | 3 | -25 | 10 | -2 | 5 | x
Cc1cc(C(=O)NCCC2=CCCCC2)ccc1[N+](=O)[O-] | -57 | -1 | -63 | -12 | -121 | 10 | x
COc1ccc(-c2ccnc(-c3ccc(O)cc3)n2)cc1 | 93* | 79* | 27 | 69* | -38 | 59* | 60*
O=C(OCc1cccc(Cl)c1)c1cc([N+](=O)[O-])ccc1N1CCOCC1 | x | x | x | x | 6 | x | x
